Conditions in all cases: mRNA level, 48 h; actives raise or lower the signal
Read-out in experiment [1]: matrix metalloproteinase-10 (MMP10), MMP10 (gene 4319)
In words: LTEA_HepaRG_MMP10: Life Technologies and Expression Analysis (LTEA) Assay for matrix metalloproteinase-10 (MMP10) using HepaRG (AID 2283517). A digest of the protocol:
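In differentiated HepaRG cultures kept in 0.5% DMSO, test chemicals act for 48 h over an eight-point range with a top dose of 100 uM. Expression is then quantified by TaqMan RT-PCR against ACTB, GAPDH and POLR2A.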

Read-out in another experiment: MYC, MYC (gene 4609)
The experiment in a line: LTEA_HepaRG_MYC: Life Technologies and Expression Analysis (LTEA) Assay for MYC using HepaRG (AID 2283518). Put shortly:
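Expression changes were scored by TaqMan qRT-PCR with ACTB, GAPDH and POLR2A normalization. Cultures in serum-free induction medium received duplicate 8-point concentration series, highest 100 uM, for 48 h; DMSO (0.5%) served as baseline.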

Read-out in experiment [2]: matrix metalloproteinase-3 (MMP3), MMP3 (gene 4314)
In words: LTEA_HepaRG_MMP3: Life Technologies and Expression Analysis (LTEA) Assay for matrix metalloproteinase-3 (MMP3) using HepaRG (AID 2283519). A digest of the protocol:
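Human liver HepaRG cultures received chemicals (top concentration 100 uM, 0.5% DMSO) for 48 h in duplicate. MMP3 mRNA induction or loss was then assessed via TaqMan qRT-PCR with housekeeping-gene normalisation.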

Read-out in experiment [3]: Paternally Expressed 10 (PEG10), PEG10 (gene 23089)
In words: LTEA_HepaRG_PEG10: Life Technologies and Expression Analysis (LTEA) Assay for Paternally Expressed 10 (PEG10) using HepaRG (AID 2283520). A digest of the protocol: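 qRT-PCR read-out: PEG10 mRNA normalised to three housekeeping genes, fitted bidirectionally against 0.5% DMSO vehicle. HepaRG cells received test chemicals for 48 h in serum-free induction medium, 8 points, top 100 uM, half-log steps.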

Read-out in experiment [4]: Nuclear factor NF-kappa-B p105 subunit (Homo sapiens) (UniProt P19838)
The experiment in a line: LTEA_HepaRG_NFKB1: Life Technologies and Expression Analysis (LTEA) Assay for Nuclear Factor Kappa B Subunit 1 (NFKB1) using HepaRG (AID 2283521).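 Note: differentiated human HepaRG liver cells in serum-free induction medium; TaqMan qRT-PCR transcript normalised to ACTB GAPDH and POLR2A housekeeping genes.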 Put shortly: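 HepaRG, 48 h exposure; 8-pt half-log series from 100 uM in 0.5% DMSO; duplicates. Readout: NFKB1 mRNA by qRT-PCR (Fluidigm arrays), housekeeping-normalized. Gain/loss fit vs DMSO baseline.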

Read-out in experiment [5]: Protein phosphatase 2A (PPP2R4), PTPA (gene 5524)
The experiment in a line: LTEA_HepaRG_PPP2R4: Life Technologies and Expression Analysis (LTEA) Assay for Protein phosphatase 2A (PPP2R4) using HepaRG (AID 2283522). A digest of the protocol: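 HepaRG, 48 h exposure, 8-pt half-log series from 100 uM, 0.5% DMSO vehicle, duplicates. Readout: PPP2R4 mRNA, Fluidigm qRT-PCR, housekeeping-normalized. Bidirectional curve fit vs DMSO baseline.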

Read-out in experiment [6]: solute carrier (SLC22A1), SLC22A1 (gene 6580)
In words: LTEA_HepaRG_SLC22A1: Life Technologies and Expression Analysis (LTEA) Assay for solute carrier (SLC22A1) using HepaRG (AID 2283524). Put shortly:
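Transcript induction or suppression of SLC22A1 in human HepaRG cultures is scored after 48 h chemical treatment, with DMSO (0.5%) as baseline for bidirectional fitting. Concentrations span eight half-log points topping at 100 uM.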

Read-out in experiment [7]: Pyruvate Dehydrogenase Kinase 4 (PDK4), PDK4 (gene 5166)
In words: LTEA_HepaRG_PDK4: Life Technologies and Expression Analysis (LTEA) Assay for Pyruvate Dehydrogenase Kinase 4 (PDK4) using HepaRG (AID 2283525). A digest of the protocol: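 Eight-point, half-log concentration series (max 100 uM, 0.5% DMSO) applied to differentiated HepaRG cells for 48 h in duplicate. Endpoint: PDK4 mRNA induction or repression by qRT-PCR against DMSO baseline.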

Read-out in experiment [8]: NAD(P)H dehydrogenase [quinone] 1 (NQO1), NQO1 (gene 1728)
In words: LTEA_HepaRG_NQO1: Life Technologies and Expression Analysis (LTEA) Assay for NAD(P)H dehydrogenase [quinone] 1 (NQO1) using HepaRG (AID 2283526). Put shortly:
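qRT-PCR read-out (Fluidigm TaqMan), normalized to three housekeeping genes, after 48 h chemical exposure of HepaRG cells. Concentrations: eight points, top 100 uM, half-log steps, 0.5% DMSO vehicle. Gain or loss of signal fitted relative to DMSO.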

Read-out in experiment [9]: Nuclear factor erythroid 2-related factor 2 (Homo sapiens) (UniProt Q16236)
The experiment in a line: LTEA_HepaRG_NFE2L2: Life Technologies and Expression Analysis (LTEA) Assay for Nuclear factor erythroid 2-related factor 2 (NFE2L2) Transcription Factor using HepaRG (AID 2283527).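 Note: TaqMan qRT-PCR transcript level normalised to ACTB GAPDH and POLR2A housekeeping genes.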 A digest of the protocol:
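Human liver HepaRG line treated in duplicate for 48 h with an eight-point series topping at 100 uM. Gene expression of NFE2L2 by qRT-PCR, bidirectionally fitted against the vehicle control.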

Read-out in experiment [10]: succinate dehydrogenase complex iron sulfur subunit B (SDHB), SDHB (gene 6390)
In words: LTEA_HepaRG_SDHB: Life Technologies and Expression Analysis (LTEA) Assay for succinate dehydrogenase complex iron sulfur subunit B (SDHB) using HepaRG (AID 2283528). Put shortly:
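Readout is SDHB transcript level by qRT-PCR, normalised to three housekeeping genes and fitted bidirectionally against 0.5% DMSO vehicle. Human HepaRG cells were treated for 48 h at up to 100 uM.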

Read-out in experiment [11]: Signal transducer and activator of transcription 3 (Homo sapiens) (UniProt P40763)
The experiment in a line: LTEA_HepaRG_STAT3: Life Technologies and Expression Analysis (LTEA) Assay for Signal transducer and activator of transcription (STAT3) using HepaRG (AID 2283529). Put shortly: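 In this transcriptional endpoint, HepaRG cultures receive test chemicals at up to 100 uM for 48 h, tested in duplicate. STAT3 mRNA is normalized to ACTB, GAPDH and POLR2A.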

Read-out in experiment [12]: solute carrier (SLCO1B1), SLCO1B1 (gene 10599)
In words: LTEA_HepaRG_SLCO1B1: Life Technologies and Expression Analysis (LTEA) Assay for solute carrier (SLCO1B1) using HepaRG (AID 2283530). A digest of the protocol:
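Human HepaRG cultures treated for 48 h with an eight-concentration half-log series topping at 100 uM; SLCO1B1 measured by qRT-PCR and fitted bidirectionally relative to DMSO.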

Read-out in experiment [13]: sulfotransferase 2A1 (SULT2A1), SULT2A1 (gene 6822)
In words: LTEA_HepaRG_SULT2A1: Life Technologies and Expression Analysis (LTEA) Assay for sulfotransferase 2A1 (SULT2A1) using HepaRG (AID 2283531). A digest of the protocol: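 Gene-expression endpoint in a human liver cell line: SULT2A1 mRNA change after 48 h chemical treatment, curves fitted in both directions relative to 0.5% DMSO vehicle. Concentrations spanned eight half-log steps from 100 uM.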

Read-out in experiment [14]: Transforming Growth Factor (TGFA), TGFA (gene 7039)
In words: LTEA_HepaRG_TGFA: Life Technologies and Expression Analysis (LTEA) Assay for Transforming Growth Factor (TGFA) using HepaRG (AID 2283532). A digest of the protocol: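 Gene expression of TGFA was quantified by qRT-PCR after human HepaRG cells were treated for 48 h with test chemicals (eight concentrations, highest 100 uM, 0.5% DMSO). Activity in either direction was fitted relative to DMSO.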

Read-out in experiment [15]: Transforming Growth Factor (TGFB1), TGFB1 (gene 7040)
In words: LTEA_HepaRG_TGFB1: Life Technologies and Expression Analysis (LTEA) Assay for Transforming Growth Factor (TGFB1) Transporter using HepaRG (AID 2283533). A digest of the protocol:
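Eight-point concentration-response (max 100 uM, half-log) in HepaRG under serum-free induction conditions, 48 h. TGFB1 mRNA by qRT-PCR, housekeeping-normalized.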

Read-out in another experiment: TIMP1, TIMP1 (gene 7076)
In words: LTEA_HepaRG_TIMP1: Life Technologies and Expression Analysis (LTEA) Assay for TIMP1 using HepaRG (AID 2283534).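 Note: TaqMan qRT-PCR signal normalized to ACTB GAPDH and POLR2A housekeeping genes.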 Put shortly: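 TIMP1 induction or repression in HepaRG cells after 48 h chemical exposure (eight concentrations, highest 100 uM), assessed by normalized qRT-PCR with bidirectional fitting to DMSO controls.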

Read-out in experiment [16]: Tumor necrosis factor receptor 1 (TNFRSF1A), TNFRSF1A (gene 7132)
In words: LTEA_HepaRG_TNFRSF1A: Life Technologies and Expression Analysis (LTEA) Assay for Tumor necrosis factor receptor 1 (TNFRSF1A) using HepaRG (AID 2283535). Put shortly: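 Assay uses 48 h chemical treatment of differentiated HepaRG monolayers, tested in duplicate at eight concentrations from 100 uM downward in 0.5% DMSO. mRNA is normalized to ACTB, GAPDH and POLR2A, with induction or suppression fitted relative to vehicle.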

Read-out in experiment [17]: Thyroid Hormone Responsive (THRSP), THRSP (gene 7069)
In words: LTEA_HepaRG_THRSP: Life Technologies and Expression Analysis (LTEA) Assay for Thyroid Hormone Responsive (THRSP) using HepaRG (AID 2283536). A digest of the protocol: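 Cell model: human HepaRG, approx. 100,000 cells/well, 0.5% DMSO vehicle. Exposure lasts 48 h; phenobarbital 1 mM serves as induction positive control. Gene expression is measured by qRT-PCR against three endogenous control genes.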

SMILES strings stand for the structures. Calls of active or inactive are those of the source. Rule for the calls: active = hit-call score of the fitted dose curve at least 0.9, where 1 is the maximum; inactive = score below 0.9.

Chain of Nuclear factor NF-kappa-B p105 subunit (Homo sapiens) (P19838 whole entry, looked up): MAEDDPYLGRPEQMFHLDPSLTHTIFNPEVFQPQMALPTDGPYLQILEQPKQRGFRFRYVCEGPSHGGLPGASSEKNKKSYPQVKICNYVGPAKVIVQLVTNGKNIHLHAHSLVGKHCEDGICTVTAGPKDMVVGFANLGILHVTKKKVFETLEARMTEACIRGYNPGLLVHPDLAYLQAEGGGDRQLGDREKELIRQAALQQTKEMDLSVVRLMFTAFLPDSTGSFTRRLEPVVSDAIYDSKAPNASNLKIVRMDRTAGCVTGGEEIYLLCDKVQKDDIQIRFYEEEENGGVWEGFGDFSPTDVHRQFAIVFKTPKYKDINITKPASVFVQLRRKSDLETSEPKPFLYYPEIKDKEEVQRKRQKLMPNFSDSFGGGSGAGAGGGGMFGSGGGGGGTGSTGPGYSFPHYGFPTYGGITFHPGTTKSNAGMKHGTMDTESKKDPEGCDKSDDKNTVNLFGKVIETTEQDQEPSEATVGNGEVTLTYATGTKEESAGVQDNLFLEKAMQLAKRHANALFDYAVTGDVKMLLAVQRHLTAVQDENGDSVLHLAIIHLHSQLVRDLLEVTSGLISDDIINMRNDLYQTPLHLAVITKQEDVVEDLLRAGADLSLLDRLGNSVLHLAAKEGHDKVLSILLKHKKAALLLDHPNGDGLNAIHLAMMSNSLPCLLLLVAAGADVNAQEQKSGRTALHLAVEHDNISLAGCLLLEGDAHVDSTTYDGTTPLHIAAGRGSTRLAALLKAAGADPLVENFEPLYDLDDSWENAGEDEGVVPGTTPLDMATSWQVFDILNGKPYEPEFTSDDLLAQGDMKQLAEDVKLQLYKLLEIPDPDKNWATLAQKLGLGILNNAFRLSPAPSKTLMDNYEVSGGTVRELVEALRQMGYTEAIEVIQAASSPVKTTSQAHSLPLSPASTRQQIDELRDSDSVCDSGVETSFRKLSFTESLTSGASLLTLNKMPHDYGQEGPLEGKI
Chain of Signal transducer and activator of transcription 3 (Homo sapiens) (P40763 whole entry, looked up): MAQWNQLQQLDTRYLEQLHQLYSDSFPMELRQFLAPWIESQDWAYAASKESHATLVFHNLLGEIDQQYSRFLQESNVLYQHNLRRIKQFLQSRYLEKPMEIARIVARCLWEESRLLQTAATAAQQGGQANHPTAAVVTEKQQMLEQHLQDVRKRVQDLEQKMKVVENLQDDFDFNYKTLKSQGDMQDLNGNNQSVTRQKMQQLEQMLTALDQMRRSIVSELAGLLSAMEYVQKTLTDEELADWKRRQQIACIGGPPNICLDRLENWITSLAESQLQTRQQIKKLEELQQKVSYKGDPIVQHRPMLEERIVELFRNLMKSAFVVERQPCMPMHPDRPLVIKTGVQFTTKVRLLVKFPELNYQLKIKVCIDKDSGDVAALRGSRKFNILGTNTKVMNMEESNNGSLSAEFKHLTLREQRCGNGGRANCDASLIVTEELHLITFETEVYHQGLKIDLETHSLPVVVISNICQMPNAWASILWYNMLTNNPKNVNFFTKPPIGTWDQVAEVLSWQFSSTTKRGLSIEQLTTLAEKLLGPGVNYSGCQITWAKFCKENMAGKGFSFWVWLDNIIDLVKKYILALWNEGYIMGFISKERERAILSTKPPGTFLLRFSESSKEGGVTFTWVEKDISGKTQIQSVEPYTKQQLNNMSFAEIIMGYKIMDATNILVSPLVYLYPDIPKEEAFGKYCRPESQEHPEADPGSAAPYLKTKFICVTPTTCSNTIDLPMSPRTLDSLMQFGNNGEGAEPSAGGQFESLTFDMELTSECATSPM
Chain of Nuclear factor erythroid 2-related factor 2 (Homo sapiens) (Q16236 whole entry, looked up): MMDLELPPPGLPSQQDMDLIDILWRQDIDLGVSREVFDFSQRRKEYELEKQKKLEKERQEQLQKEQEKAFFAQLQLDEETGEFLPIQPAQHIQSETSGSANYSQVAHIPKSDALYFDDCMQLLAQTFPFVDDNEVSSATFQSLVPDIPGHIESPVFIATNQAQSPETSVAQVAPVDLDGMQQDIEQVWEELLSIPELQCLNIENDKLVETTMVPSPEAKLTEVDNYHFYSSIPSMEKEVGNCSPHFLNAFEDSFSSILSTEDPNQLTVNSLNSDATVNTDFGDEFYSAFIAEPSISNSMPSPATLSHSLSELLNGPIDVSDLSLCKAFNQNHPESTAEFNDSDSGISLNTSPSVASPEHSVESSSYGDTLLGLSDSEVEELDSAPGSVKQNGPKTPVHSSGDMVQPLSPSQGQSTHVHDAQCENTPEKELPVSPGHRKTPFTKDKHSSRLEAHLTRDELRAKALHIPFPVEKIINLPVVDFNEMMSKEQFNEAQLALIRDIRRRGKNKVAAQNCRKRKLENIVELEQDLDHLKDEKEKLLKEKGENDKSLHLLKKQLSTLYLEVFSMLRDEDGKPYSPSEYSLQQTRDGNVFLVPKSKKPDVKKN

Consider `O=c1c(O)c(-c2ccc(O)c(O)c2)oc2cc(O)cc(O)c12`, for which the outcome in [1] is “inactive”; with MYC, MYC (gene 4609), “inactive”; in experiment [2], “inactive”; in [3] it was “inactive”; in experiment [4], “inactive”; in experiment [5] it was “inactive”. The result in experiment [6], in experiment [7], in experiment [8], in [9], in [10] and in experiment [11] was inactive. In addition, the outcome in experiment [13] is “inactive”; in experiment [14], “inactive”; in [15] it was “inactive”; in the experiment with TIMP1, TIMP1 (gene 7076), “inactive”; in experiment [16], “inactive”; in experiment [17], “inactive”. Further, the AC50 in experiment [12] was 86.8 µM (active).
In the case of `Nc1nc(N)c2nc(CNc3ccc(C(=O)N[C@@H](CCC(=O)O)C(=O)O)cc3)cnc2n1`, the outcome in [1] is “inactive”; with MYC, MYC (gene 4609) it was “inactive”; in experiment [2], “inactive”; in experiment [3] it was “inactive”; in [4] it was “inactive”; in [5], “inactive”. For the same compound, the compound was called inactive in [6], in experiment [8], in [9], in [10], in experiment [11] and in [12]. Also, the outcome in experiment [14] is “inactive”; in experiment [15] it was “inactive”; with TIMP1, TIMP1 (gene 7076), “inactive”; in experiment [16], “inactive”; in experiment [17], “inactive”. The AC50 is 0.0967 µM (active) in experiment [7] and 0.0974 µM (active) in experiment [13].
For the compound `CCCCCCCC=O`, the outcome in experiment [1] was “inactive”; with MYC, MYC (gene 4609), “inactive”; in experiment [2], “inactive”; in experiment [3] it was “inactive”; in experiment [4], “inactive”; in experiment [5] it was “inactive”. For the same compound, the result in [6], in [7], in experiment [8], in experiment [9], in experiment [10] and in [11] was inactive. Further, the outcome was “inactive” in experiment [12]; “inactive” in experiment [13]; “inactive” in experiment [14]; “inactive” in [15]; “inactive” with TIMP1, TIMP1 (gene 7076); “inactive” in experiment [16]. Further, in experiment [17], the result was inactive.

A word on the AC50: it is the concentration at which the activity in the assay is half-maximal.

The values above are taken from PubChem BioAssay (EPA / NIEHS).
